Assay outcomes: PubChem, National Center for Advancing Translational Sciences (NCATS)
A selection: hits, their analogues and other compounds. The true share with any hit is near 19%.
ELG1 DNA repair: ELG1-dependent DNA repair inhibition; actives 2.3% (n = 330,000); AID 504467; HEK293T ELG1-luciferase reporter, luminescence, 16 h; DNA damage induced by 5-fluorouridine; Potency, µM (titrated, usually from 46.1 µM), inactives show at the highest dose activity change, negative = inhibition, hits mostly inhibitors; also: potency is read from the fitted curve at half-maximal effect; nearly all actives have a fitted effect of over 55% in size
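Overnight (16 hr) co-exposure of 2,000 cells/well to 5-fluorouridine and compound at 37 °C preceded detection. Luciferase was quantified via ONE-Glo luminescence; loss of signal denotes inhibition.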
Giardia killer: kills Giardia lamblia; Giardia lamblia trophozoite viability; activity change, % at 7.66 µM, hits read low; actives 0.15% (n = 340,000); in the data active = activity change below about -80%; inconclusive = between about -30% and that limit;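 also: parasites exposed to compound for two days anaerobically before the ATP read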
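Each well holds 100 Giardia trophozoites and compound. After two days (48 hrs) at 37 deg C in anaerobic conditions, ATP is quantified by luminescence.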
TDP1 cell noCPT: qHTS for Inhibitors of human tyrosyl-DNA phosphodiesterase 1 (TDP1): qHTS in cells in absence of CPT; DT40 Tdp1-/- hTDP1 cells, no CPT, ATP luminescence, 48 h; Potency, µM (doses to about 46.2 µM), inactives show at the top dose activity change, negative = growth inhibition, most hits filed as inhibitors; actives 15% (n = 420,000); AID 686978, 2013; also: potency is read from the fitted curve at half-maximal effect; nearly all actives have a fitted effect of over 55% in size
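No-CPT arm: Tdp1-/-;hTDP1 DT40 cells (400/well) plus compounds, incubated ≥48 hr at 37 °C. Readout CellTiter-Glo luminescence.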
IL1B secr inh: blocks inflammasome-driven IL-1 beta release; THP-1 LPS/ATP IL-1B secretion, AlphaLISA, 16 h; stronger effect = lower value; activity change, % at 57.5 µM; actives 4.7% (n = 360,000); in the data active = activity change below about -50%; inconclusive = mostly about -30% to -49%
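Secreted IL-1B measured by AlphaLISA bead assay after 16 h compound exposure of THP-1 cells; compounds (final up to 57.5 uM) added 1 h before LPS (250 ng/mL) and ATP (1.25 mM) stimulation; lower signal means less secretion.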
TDP1 block: inhibitors of human tyrosyl-DNA phosphodiesterase TDP1. recombinant TDP1, AlphaScreen DNA substrate cleavage. Potency, µM (highest dose often 130 µM), for inactives: top-dose activity change, negative = inhibition, hits mostly inhibitors. Q9NUW8. actives 0.28% (n = 350,000); also: potency is read from the fitted curve at half-maximal effect; nearly all actives have a fitted effect of over 40% in size
Target sequence (Q9NUW8 whole entry, looked up): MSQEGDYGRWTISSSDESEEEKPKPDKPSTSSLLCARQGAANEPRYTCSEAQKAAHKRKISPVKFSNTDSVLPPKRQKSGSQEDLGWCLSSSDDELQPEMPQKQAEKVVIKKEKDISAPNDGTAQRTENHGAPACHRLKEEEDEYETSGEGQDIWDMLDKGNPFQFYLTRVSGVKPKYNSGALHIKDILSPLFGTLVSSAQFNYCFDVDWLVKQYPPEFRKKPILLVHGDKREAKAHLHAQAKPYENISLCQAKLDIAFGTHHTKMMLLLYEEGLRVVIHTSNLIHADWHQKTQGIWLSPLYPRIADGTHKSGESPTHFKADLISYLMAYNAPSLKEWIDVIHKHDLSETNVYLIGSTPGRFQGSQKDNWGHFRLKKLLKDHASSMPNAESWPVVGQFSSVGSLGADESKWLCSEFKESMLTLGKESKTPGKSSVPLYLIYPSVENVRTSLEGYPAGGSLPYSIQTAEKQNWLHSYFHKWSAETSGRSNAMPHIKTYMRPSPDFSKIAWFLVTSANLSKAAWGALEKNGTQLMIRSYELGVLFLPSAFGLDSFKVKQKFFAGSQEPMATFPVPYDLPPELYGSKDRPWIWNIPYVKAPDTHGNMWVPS
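Signal: AlphaScreen proximity between streptavidin donor and anti-FITC acceptor beads on intact substrate. Reaction: Tdp1 1 nM, substrate 15 nM final, 5 min RT after 15 min compound preincubation.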
TDP1 cell CPT: DT40-hTDP1 cell growth loss with CPT. AID 686979. chicken DT40 Tdp1-/-;hTDP1 cells + 20 nM CPT, ATP luminescence, 48 h. actives 12% (n = 420,000). Potency, µM (series often up to 46.2 µM), inactives show top-dose activity change, negative = growth inhibition, usual class: inhibitors; also: potency is read from the fitted curve at half-maximal effect; nearly all actives have a fitted effect of over 55% in size
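Chicken DT40 Tdp1-/- cells stably complemented with human TDP1 were seeded at 400 cells/well in medium containing 20 nM camptothecin, exposed to pin-transferred compounds, and grown at 37 °C for at least 48 hr. Viability was read as ATP luminescence.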
* = called active by the depositor; u = inconclusive; x = no result given; [ ] = dose if it differs, or a comment. Unless noted, calls follow the shape of the dose curve; as a rule, active = well fitted curve in the direction sought with a large enough effect; inconclusive = small, poorly fitted or top-dose-only effect, or another doubt; inactive = no such curve, though single readings can be large; an effect the other way counts as inactive or inconclusive. % is scaled to controls: 0 for no effect and ±100 for the full control effect.

SMILES | ELG1 DNA repair | Giardia killer | TDP1 cell noCPT | IL1B secr inh | TDP1 block | TDP1 cell CPT
O=S(=O)(NCCc1csc2nc(-c3ccc(F)cc3)nn12)c1ccc2c(c1)OCCO2 | x | x | 23µM* | x | 3% | 16µM*
S=C(NCc1ccccc1)N1CCCCC1 | -1% | 1 | -13% | -19 | 5% | -3%
COc1cc(/C=C/CN2CCC(C(=O)NC(c3ccc(F)cc3)c3ccc4ccccc4n3)CC2)ccc1OC(C)=O (stereo not given) | x | x | 15µM* | -62* | x | u
Cc1cc(-c2ccccc2)n2ncc(-c3ccccc3)c2n1 | u | -15 | -22% | -10 | -8% | -17%
CCc1nn2c(=O)cc(COC(=O)c3ccco3)nc2s1 | x | x | -9% | x | 3% | -13%
O=C(Cn1cnc2cc([N+](=O)[O-])ccc2c1=O)Nc1ccccc1-c1ccccc1 | u | -12 | u | 0 | 3% | 23µM*
CCc1nc(N)nc(N)c1-c1ccc(Cl)c(N=[N+]=[N-])c1 | x | -6 | 1.8µM* | -3 | x | 5.2µM*
CCCCn1c2c(c(=N)c3c1CCC3)CCC2 | 1.6µM* | -6 | 4.6µM* | -3 | 1% | 6.5µM*
CCOC(=O)C1=C(CN(C)Cc2ccccc2)NC(=O)NC1c1ccc(OC)cc1 (stereo not given) | x | x | u | x | -2% | u
CN(C)CCC(=O)N1c2ccccc2Sc2ccc(C(F)(F)F)cc21 | 4% | 44 | u | -3 | 4% | 23µM*
CCOc1ccccc1NC(=O)Cn1c(=O)n(-c2ccc(C)cc2)c(=O)c2c1cnn2C | x | x | u | x | -3% | u
CCc1ccc(NC(=O)C2CCN(S(=O)(=O)c3c(C)noc3/C=C/c3ccco3)CC2)cc1 | x | x | -28% | x | 0% | u
COc1ccc(NC(=O)C2CCC(CNS(=O)(=O)c3cccc4nsnc34)CC2)cc1OC (stereo not given) | x | x | 16µM* | x | 1% | u
Cc1cccc(-c2nc(CS(=O)CC(=O)N3CCN(C)CC3)c(C)o2)c1 (stereo not given) | 13% | 14 | -12% | -8 | 5% | 3%
N#C/C(=C\c1ccc2c(c1)OCCO2)C(=O)Nc1ccc(C(=O)O)cc1 | u | 5 | 10% | -14 | x | -1%
Cc1cc(N2CCOCC2)n2ncc(-c3ccc(Cl)cc3)c2n1 | u | -13 | -16% | 15 | -4% | 1%
COc1ccc(N(C)S(=O)(=O)c2cccc(C(=O)OCC(=O)N(C)c3ccccc3)c2)cc1 | 16µM* | -13 | 21µM* | -8 | -2% | u
Cc1cc(N2CCOCC2)nc2ccc(NC(=S)NCc3ccc4c(c3)OCO4)cc12 | u | 8 | 18µM* | -12 | 9% | u
COc1ccc(CNc2nc3c(c(=O)n(Cc4ccc(F)cc4)c(=O)n3C)n2C)cc1 | 18µM* | 11 | u | 17 | 5% | u
CC(=O)Nc1ccc(NC(=O)Cn2c(=O)n(-c3ccc(C)cc3)c(=O)c3oc4ccccc4c32)cc1 | u | 7 | 17% | 3 | 0% | 12%
COc1ccc2cc(C(=O)C3CCCN(C(=O)c4cnn(C(C)C)c4)C3)ccc2c1 (stereo not given) | 10% | -4 | u | 14 | 5% | 26µM*
COc1ccccc1/C=C/CN1CCC(Oc2ccc(C(=O)N3CCCCC3)cc2)CC1 | -25% | 15 | 26µM* | -57* | 5%[56.1 µM] | u
Cc1ccc(/C=c2\sc3n(c2=O)CN(c2cccc(Br)c2)CN=3)o1 | -10% | -20 | -20% | -51* | 2% | -26%
CCN(CC)C(=O)C1=C(C)N(Cc2ccc(C(C)(C)C)cc2)C(=O)C(CC(=O)NCC2CCCCC2)C1 (stereo not given) | x | x | 18µM* | -82* | x | 13µM*
Cc1ccn2c(=O)c(NC(=O)c3cccs3)c(C)nc2c1 | 16% | 7 | 1% | 1 | -6% | 6%
SMILES | ELG1 DNA repair | Giardia killer | TDP1 cell noCPT | IL1B secr inh | TDP1 block | TDP1 cell CPT
COc1ccc(C)cc1NC(=O)c1ccc(=O)n(Cc2ccccc2)c1 | x | x | 23µM* | x | -10% | u
Cc1ccccc1C(=O)O/N=C(\N)Cc1cccs1 | u | -17 | -22% | -61* | 1% | u
COCCCNC(=O)c1c(N)n(-c2ccc3c(c2)OCO3)c2nc3ccccc3nc12 | -24% | 8 | u | -24 | 0% | u
O=C(Oc1oc(-c2ccco2)nc1C=Nc1ccccc1)c1ccoc1 | u | -13 | 12µM* | -68* | 2% | 5.2µM*
c1cncc(-c2nc3cc4ccccc4cc3[nH]2)c1 | u | u | u | -84* | 2% | u
Cn1c(C(=O)Nc2ccc(OC(F)(F)F)cc2)cc2c(=O)n3ccccc3nc21 | x | x | u | x | -3% | -7%
CCN(CC)CCNC(=O)C(Oc1ccccc1)Oc1ccccc1 | 1% | 16 | 4% | -2 | x | 12%
CCCCCCn1c(=O)n2n(c1=O)C[C@]1(OC(=O)Nc3cccs3)CN(S(=O)(=O)c3ccc(C)cc3)C[C@]1(O)C2 | x | x | 13µM* | -51* | x | 21µM*
CCOc1ccc(CC(=O)Nc2cccc(-c3ccc4nnc(C)n4n3)c2)cc1 | u | -3 | u | -12 | 8% | u
COC(=O)[C@@]12CCCCN1[C@H](c1ccc(SC3CCCCC3)cc1)[C@@H]1C(=O)N(C)C(=O)[C@@H]12 | 2% | -7 | u | 0 | 0% | u
CC(C)NC(=O)Cn1nnc(-c2ccccc2)c1COc1ccc2ccccc2c1 | x | x | u | -18 | x | 15µM*
COC(=O)C1=C(C)N(Cc2ccccc2)C(=NCC2CC2)N[C@H]1c1ccccc1 | 2% | -7 | 23µM* | -14 | 0% | 21µM*
CC1CCCN(C(=O)c2cc3c(Cl)nc4ccccc4c3s2)C1 (stereo not given) | x | x | u | x | 8% | u
Cc1cccc(NC(=O)c2cccc(Cn3cc(Br)c([N+](=O)[O-])n3)c2)c1C | u | 6 | 21µM* | u | 6% | u
CN(C)CCSc1nc2cc(S(=O)(=O)N3CCCCC3)ccc2o1 | -26% | 8 | u | -16 | 1% | -10%
CC1CCN(C(=O)CSc2nc(-c3ccc(C(C)C)cc3)no2)CC1 | x | x | 23µM* | x | 3% | 21µM*
